We go through seven compounds from PubChem BioAssay (NCI).

Compounds without any hit were thinned out: in the full panel of roughly 83,000, 20% have a hit.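 Cell lines were cultured in 96-well plates, exposed to a single compound concentration, and assessed for percent growth 48 hours later.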 A number with no mark means an inactive call. Calls of active or inactive are those of the source. How the source made its calls: active means growth percent below 10; inactive means the rest.

Test systems include NCI-H23 lung; NCI-H226 lung; NCI-H322M lung; HOP-62 NSCLC; NCI-H460 lung; HOP-92 NSCLC; NCI-H522 lung; A549/ATCC NSCLC; 786-0 renal; COLO 205 colon; DU-145 prostate; K-562 leukemia; MALME-3M melanoma; MDA-MB-231 breast; RXF 393 renal; SF-268 CNS; SF-295 CNS; SF-539 CNS; UACC-257 melanoma; M14 melanoma.
What all share (assay): NCI-60 one-dose screen, 48 h (100 = growth as untreated, 0 = no growth, -100 = all killed)
Common to all, as to details: 10 µM unless noted

On to `Nc1nc2ccccc2c2c(=O)c3cc(F)ccc3sc12`, for which the growth in the assay with NCI-H23 lung was 87.3%; in the assay on NCI-H226 lung, 94.5%; in the assay on NCI-H322M lung it was 99.2%; in the assay on HOP-62 NSCLC it was 108%; in the assay with NCI-H460 lung, 103%; in the assay on HOP-92 NSCLC, 80.8%. Also, the growth with NCI-H522 lung was 98.1%; in the assay with A549/ATCC NSCLC, 104%; in the assay on 786-0 renal it was 97.4%; in the assay with COLO 205 colon, 110%; in the assay with DU-145 prostate it was 104%; in the assay with K-562 leukemia it was 107%. Moreover, the growth was 96.5% in the assay on MALME-3M melanoma; 100% with MDA-MB-231 breast; 104% in the assay on RXF 393 renal; 103% with SF-268 CNS; 100% with SF-295 CNS; 104% with SF-539 CNS. In addition, the growth was 104% in the assay with UACC-257 melanoma and 99.6% with M14 melanoma.

`O=c1c2cc(F)ccc2sc2c(N3CCCCC3)nc3ccccc3c12`: the growth is 95.8% with NCI-H23 lung; 86% with NCI-H226 lung; 90.1% in the assay with NCI-H322M lung; 99.3% in the assay on HOP-62 NSCLC; 109% with NCI-H460 lung; 84.2% in the assay on HOP-92 NSCLC. The growth with NCI-H522 lung was 98.5%; with A549/ATCC NSCLC, 96.2%; in the assay with 786-0 renal it was 95.8%; with COLO 205 colon it was 106%; in the assay on DU-145 prostate it was 107%; in the assay on K-562 leukemia it was 112%. Besides, the growth with MALME-3M melanoma was 104%; in the assay with MDA-MB-231 breast, 98.9%; in the assay with RXF 393 renal, 104%; in the assay on SF-268 CNS it was 102%; with SF-295 CNS, 101%; in the assay on SF-539 CNS, 102%. Further, the growth in the assay on UACC-257 melanoma is 97.3%; with M14 melanoma it was 96.8%.

`Nc1ccccc1-c1cc2c(c3c1[nH]c1ccccc13)CCCCC2`: the growth is 90.5% with NCI-H23 lung; 117% in the assay on NCI-H226 lung; 99% with NCI-H322M lung; 105% with HOP-62 NSCLC; 97.2% in the assay with NCI-H460 lung; 105% in the assay on HOP-92 NSCLC. Besides, the growth was 84.8% in the assay with NCI-H522 lung; 95.8% in the assay with A549/ATCC NSCLC; 89.3% in the assay with 786-0 renal; 101% in the assay with COLO 205 colon; 102% with DU-145 prostate; 98% in the assay with K-562 leukemia. For the same compound, the growth was 117% in the assay on MALME-3M melanoma; 90.3% in the assay with MDA-MB-231 breast; 113% in the assay with RXF 393 renal; 97.2% in the assay with SF-268 CNS; 103% in the assay on SF-295 CNS; 116% in the assay with SF-539 CNS. In addition, the results for the growth in the assay with UACC-257 melanoma and with M14 melanoma were 105% and 92.5%, respectively.

As for `C(=N/Nc1ncnc2nc[nH]c12)/c1ccccn1`, the growth was 47.6% in the assay on NCI-H23 lung; 39.9% in the assay with NCI-H226 lung; 22.4% in the assay with NCI-H322M lung; 23.6% with HOP-62 NSCLC; 55.8% in the assay with NCI-H460 lung; 19.4% in the assay with HOP-92 NSCLC. In addition, the growth with NCI-H522 lung was 35.7%; in the assay on A549/ATCC NSCLC it was 35.2%; in the assay with 786-0 renal, 21.4%; in the assay on COLO 205 colon, 26.1%; with DU-145 prostate, 32.1%; with K-562 leukemia it was 24.8%. In addition, the growth in the assay on MALME-3M melanoma was 46.4%; in the assay on MDA-MB-231 breast, 53.7%; in the assay with RXF 393 renal it was 66.8%; with SF-268 CNS, 26.6%; with SF-295 CNS it was 20.1%; with SF-539 CNS it was 20.6%. Besides, the values for the growth in the assay on UACC-257 melanoma and in the assay on M14 melanoma were 51.5% and 14.2%, respectively.

For `Cn1cc(-c2cc3ncnc(Nc4ccc(CC(=O)Nc5cc(C(C)(C)C)nn5C)cc4)c3s2)cn1`, the growth is 60% with NCI-H23 lung; 38% with NCI-H226 lung; 46.4% in the assay with NCI-H322M lung; 71% in the assay on HOP-62 NSCLC; 43.5% with NCI-H460 lung; 70% in the assay with HOP-92 NSCLC. In addition, the growth in the assay with NCI-H522 lung was 41.5%; in the assay on A549/ATCC NSCLC, 42.1%; in the assay with 786-0 renal it was 43.7%; in the assay with COLO 205 colon it was 52.9%; with DU-145 prostate it was 40.3%; in the assay on K-562 leukemia it was 17%. The growth with MALME-3M melanoma is 56.7%; with MDA-MB-231 breast, 47.7%; in the assay with RXF 393 renal, 9.8% (active); in the assay with SF-268 CNS, 51.8%; in the assay with SF-295 CNS, 58.1%; in the assay with SF-539 CNS, 47.4%. In addition, the growth in the assay on UACC-257 melanoma was 83.9%; in the assay on M14 melanoma, 39.2%.

Regarding `COc1cc(C(=O)/C=C/c2ccc(OCCCCCC[P+](c3ccccc3)(c3ccccc3)c3ccccc3)cc2)cc(OC)c1OC`, the growth with NCI-H23 lung is -63% (active); in the assay with NCI-H226 lung it was -29.2% (active); in the assay on NCI-H322M lung, -23.1% (active); with HOP-62 NSCLC it was -62.2% (active); in the assay with NCI-H460 lung, -73.6% (active); in the assay with HOP-92 NSCLC, -26.2% (active). Besides, the growth in the assay on NCI-H522 lung was -70.4% (active); in the assay with A549/ATCC NSCLC, -1.89% (active); in the assay with 786-0 renal, -92.4% (active); in the assay with COLO 205 colon it was -95.3% (active); in the assay with DU-145 prostate, -1.64% (active); in the assay with K-562 leukemia it was 0.54% (active). The growth in the assay with MALME-3M melanoma was -37.9% (active); with MDA-MB-231 breast it was -15.1% (active); in the assay on RXF 393 renal, -47.3% (active); in the assay on SF-268 CNS, -6.6% (active); in the assay on SF-295 CNS, -23.4% (active); with SF-539 CNS, -86.2% (active). The growth in the assay on UACC-257 melanoma is -21.4% (active); with M14 melanoma, -55.8% (active).

`Clc1ccc(C(/C=C/c2sc(Cl)nc2Cl)=N/Nc2cc(Cl)cc(Cl)c2)cc1`: the growth was 92.2% with NCI-H23 lung; 90.1% in the assay on NCI-H226 lung; 99.9% in the assay on NCI-H322M lung; 99.1% in the assay with HOP-62 NSCLC; 103% in the assay on NCI-H460 lung; 93% with HOP-92 NSCLC. Besides, the growth with NCI-H522 lung was 90.8%; in the assay with A549/ATCC NSCLC, 103%; in the assay with 786-0 renal, 106%; in the assay with COLO 205 colon it was 118%; in the assay on DU-145 prostate, 112%; in the assay on K-562 leukemia it was 94.6%. Further, the growth in the assay with MALME-3M melanoma was 103%; in the assay on MDA-MB-231 breast, 103%; in the assay on RXF 393 renal, 110%; in the assay on SF-268 CNS it was 99.4%; in the assay on SF-295 CNS it was 104%; in the assay with SF-539 CNS, 106%. Moreover, the growth in the assay on UACC-257 melanoma is 99.1%; in the assay with M14 melanoma, 107%.
